Assay outcomes (PubChem BioAssay)
A selection: hits, their analogues and other compounds. The true share with any hit is near 3%.
PPC-1+TRAIL kill: kills PPC-1 cancer cells in the presence of TRAIL | cell killing (% activity), % at 4 µM or 5 µM | AID 1443 | hit rate 0.41% among 220,000 | PPC-1 cells + TRAIL, ATPLite viability luminescence;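 active = cell killing above 50% in the first pass at 4 µM, then a duplicate retest at 5 µM averaging 50% or more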;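 also: plate controls were cells with TRAIL plus DMSO for no effect and medium-only wells lacking cells for full effect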
C8 TRAIL sens: sensitizes caspase-8 expressing cells to TRAIL; inhibition (viability loss, TRAIL sensitization), % at 10 µM; hit rate 1% among 360,000; NB7+C8 cells + TRAIL, ATPlite viability luminescence;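 active = compounds causing at least 50% loss of cell viability in the single-dose screen, relative to plate controls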
SENP8 block-1: SENP8 protease inhibition | inhibition, % at 10 µM | hit rate 1.2% among 330,000 | Q96LD8 | purified SENP8, Z-RLRGG-aminoluciferin cleavage, luminescence | AID 2540; in the data active = inhibition above about 50%
Target sequence (Q96LD8 whole entry, looked up): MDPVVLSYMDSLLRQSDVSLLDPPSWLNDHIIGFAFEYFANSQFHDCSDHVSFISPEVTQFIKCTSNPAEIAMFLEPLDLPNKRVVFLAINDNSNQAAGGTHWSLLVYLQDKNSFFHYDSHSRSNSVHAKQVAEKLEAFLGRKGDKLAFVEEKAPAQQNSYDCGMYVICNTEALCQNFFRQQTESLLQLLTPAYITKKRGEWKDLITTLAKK
SENP6 inh: SENP6 protease inhibition; inhibition, % at 10 µM; hit rate 1.8% among 330,000; AID 2599; Recombinant SENP6 catalytic domain, aminoluciferin luminescence;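 active = inhibition above about 50% at the single tested dose, limit read from the data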;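 also: plate controls were DMSO wells with enzyme for no effect and DMSO wells lacking enzyme for full effect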
SENP7 block: inhibitors of human SENP7 protease | Q9BQF6 | hit rate 1.5% among 330,000 | recombinant SENP7, Z-RLRGG-aminoluciferin luminescence, 40 min | inhibition, % at 5 µM;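 active = inhibition above about 50% at the single test dose, limit read from the data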;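 also: plate controls were DMSO with enzyme for no effect and no enzyme buffer wells for full effect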
SENP8 block-2: blocks human SENP8 cleavage of Nedd8 substrate. Q96LD8. inhibition, % at 20 µM. hit rate 0.64% among 360,000. AID 602440. recombinant SENP8, Nedd8 substrate fluorescence; in the data active = inhibition mostly above about 40%, no sharp cut-off; inactive = mostly below about 27%
SENP8 conf: human SENP8 inhibition, confirmed; shares compounds with SENP7 block; Recombinant SENP8, Z-RLRGG-aminoluciferin luminescence, 60 min; inhibition, % at 12.5 µM; hit rate 40% among 6,200; AID 488912;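 active = mean inhibition across replicates above about 50%, limit read from the data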
SENP6 confirm: human SENP6 inhibition, confirmed; shares compounds with SENP7 block; recombinant SENP6, Z-RLRGG-aminoluciferin luminescence; inhibition, % at 12.5 µM; hit rate 58% among 6,200
SENP7 conf: human SENP7 inhibition, confirmed; recombinant SENP7, Z-RLRGG-aminoluciferin luminescence, 40 min; shares compounds with SENP7 block; inhibition, % at 12.5 µM; hit rate 69% among 6,200; AID 488917
Casp3 select: inhibits human caspase-3 in SENP selectivity test; purified caspase-3, Z-DEVD-aminoluciferin luminescence, 60 min; hit rate 60% among 6,200; shares compounds with SENP7 block; inhibition, % at 12.5 µM;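 active = mean inhibition above about 50%, limit read from the data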;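 also: plate controls were enzyme with DMSO for no effect and wells without caspase-3 for full effect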
Target sequence (P42574 28-227 limits assumed): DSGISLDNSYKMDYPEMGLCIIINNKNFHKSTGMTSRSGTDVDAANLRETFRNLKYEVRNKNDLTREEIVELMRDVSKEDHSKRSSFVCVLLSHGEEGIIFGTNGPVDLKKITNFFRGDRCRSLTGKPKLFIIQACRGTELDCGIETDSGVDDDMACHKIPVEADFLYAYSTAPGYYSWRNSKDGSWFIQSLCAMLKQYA
SENP luc ctr: luminescence interference (SENP counter-screen); inhibition, % at 12.5 µM; hit rate 39% among 6,200; AID 488919; shares compounds with SENP7 block; Pre-incubated SENP8/Z-RLRGG-aminoluciferin, luciferase luminescence interference;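 active = mean inhibition above about 50% when retested at one dose, limit read from the data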;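 also: plate controls were DMSO wells with completed reaction for no effect and substrate without enzyme for full effect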
* marks the source's active call; other numbers are inactive results; i = inactive; · = not tested or not shown.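 The calls were made as follows, unless noted: active = mean inhibition above about 50% in the one-dose retest (limit read from the data); inactive = the rest.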

SMILES	PPC-1+TRAIL kill	C8 TRAIL sens	SENP8 block-1	SENP6 inh	SENP7 block	SENP8 block-2	SENP8 conf	SENP6 confirm	SENP7 conf	Casp3 select	SENP luc ctr
COc1ccc2oc(=O)c(-c3nc(C)cs3)cc2c1	-10.8	10.3	74.5*	48.2	91.6*	-294.1	-11.0	20.8	24.1	32.0	12.3
Cn1cccc1/C=C1\SC(=Nc2ccccc2)NC1=O	-15.0	10.4	72.2*	80.3*	64.8*	18.5	44.1	60.9*	63.9*	62.7*	26.7
Oc1ccccc1/C=N/Nc1cccc2cccnc12	-8.2	25.8	86.5*	92.3*	88.2*	-60.7	92.2*	96.1*	101.4*	79.9*	43.0
CSc1nsc(NC(=O)OCc2ccc(Cl)cc2)n1	·	12.0	5.0	29.5	-4.9	5.9	·	·	·	·	·
COc1cccc(NC(=O)CN(C)C(=O)CC2CCCC2)c1	·	-7.7	·	·	·	-0.9	·	·	·	·	·
O=C(OC1CCc2ccccc2C1=O)c1ccccc1O (centres undefined)	-4.0	-10.4	70.0*	82.4*	79.7*	-0.1	81.4*	79.8*	92.2*	67.0*	31.6
NS(=O)(=O)c1ccc(NC(=O)Nc2ccccc2)cc1	14.7	-0.4	-11.4	-12.8	2.2	12.9	·	·	·	·	·
O=c1nc(-c2ccccc2)c2cc(SC(F)F)ccc2[nH]1	·	15.9	-7.9	5.2	7.4	-358.5	·	·	·	·	·
COc1ccc(OC)c(N=Cc2c(O)c3ccccc3oc2=O)c1	·	-15.5	-24.7	-21.2	-0.9	-81.9	·	·	·	·	·
CC(=O)c1cc(C#N)c(SCC(=O)O)nc1C	-11.3	0.1	0.9	9.1	10.3	10.7	·	·	·	·	·
COc1ccc(C(=O)Nc2ccc(C3(C#N)CCCC3)cc2)cc1	9.2	29.7	-12.0	-19.7	-7.1	4.0	·	·	·	·	·
O=C1N/C(=C\c2ccccc2)c2ccccc21	6.7	4.8	-18.8	14.1	0.7	-130.2	·	·	·	·	·
NC(=O)CSc1nc(N)c2c3c(sc2n1)CCCCC3	4.3	25.6	-0.1	7.1	4.8	14.3	·	·	·	·	·
O=C(O)c1ccc2c3n(nc2c1)-c1ccc(Cl)cc1CO3	·	·	93.7*	97.8*	93.6*	·	98.5*	99.4*	102.9*	98.5*	96.1*
COc1cc(OC)cc(C(=O)Nn2c(C)nc3ccccc3c2=O)c1	11.7	23.6	-6.2	-2.9	-0.2	13.3	·	·	·	·	·
C=CCn1c(C)cc(C2=NNC(=Nc3ccc(C)cc3)SC2)c1C	-5.1	21.1	-1.1	-17.7	10.7	-25.9	·	·	·	·	·
O=C(NC1CCCCC1)N1CCC(c2nc(-c3ccc(S(=O)(=O)N4CCCC4)cc3)no2)CC1	-4.1	-0.1	3.7	-8.8	-0.3	15.9	·	·	·	·	·
CC1=NC(C)(C)Cc2cc(C)c(C)cc21	-23.9	3.8	-4.3	-1.8	-8.9	9.2	·	·	·	·	·
COc1cccc(C(=O)Nc2cccc(OCC(=O)O)c2)c1	-2.2	15.6	19.1	46.2	57.8*	4.6	53.1*	48.8	80.6*	84.5*	55.8*
CCOc1ccc(NC(=O)CN2C(=O)NC(CCc3ccccc3)C2=O)cc1OCC (centres undefined)	·	-14.8	-6.8	67.5*	0.8	9.5	8.6	3.3	-2.9	-3.2	-8.1
O=C(c1cc2ccccc2s1)N1CCOCC1	5.8	6.6	4.0	-0.8	0.1	25.8	·	·	·	·	·
CCC(=O)Nc1cccc(-c2ccc(N3CCC(C)CC3)nn2)c1	·	93.9*	48.8	68.7*	59.3*	-43.8	20.9	56.0*	83.9*	73.0*	-11.5
Cc1ccc(C(=O)N2c3ccccc3CC2C)o1 (centres undefined)	25.4	4.7	89.8*	85.1*	93.7*	29.8	93.6*	95.9*	101.0*	96.6*	83.1*
CC(=O)Nc1cc2ccccc2oc1=O	-4.2	-5.0	-10.7	-24.2	-1.6	-61.8	·	·	·	·	·
C/C(=N/N=C/c1ccc(N(C)C)cc1)c1ccccc1	17.5	55.9*	97.7*	96.8*	101.2*	-42.6	3.1	80.3*	101.2*	67.2*	26.4
SMILES	PPC-1+TRAIL kill	C8 TRAIL sens	SENP8 block-1	SENP6 inh	SENP7 block	SENP8 block-2	SENP8 conf	SENP6 confirm	SENP7 conf	Casp3 select	SENP luc ctr
Cc1cccc(/C=N\Nc2cn[nH]c(=O)c2Cl)c1	-2.9	-11.4	54.8*	76.5*	71.4*	-193.3	71.4*	67.3*	88.2*	76.3*	45.1
c1coc(-c2nnc(-c3cccs3)o2)c1	21.8	12.8	-7.1	3.2	15.6	-230.2	·	·	·	·	·
O=C(/C=C\c1ccc2c(c1)OCO2)Nc1nnc(SCC(=O)OCc2ccccc2)s1	12.5	·	-6.3	-3.0	-1.3	·	·	·	·	·	·
COc1ccc2c(C#N)c3ccccn3c2c1	5.3	5.7	10.2	50.0*	21.0	-391.0	26.1	51.5*	-1.0	4.4	-1.1
c1ccc(-c2nc(-c3nccc4ccccc34)oc2-c2ccccc2)cc1	2.9	22.5	64.2*	86.4*	84.6*	-406.3	13.5	20.6	60.8*	75.8*	64.9*
O=C1C(Nc2ccccc2)=CC(c2ccc(O)cc2)N1c1ccccc1 (centres undefined)	11.2	9.8	5.4	57.8*	2.7	-452.5	9.2	5.1	-3.4	4.0	1.6
COc1cccc(/C=N/Nc2cc(Cl)nc(C)n2)c1O	26.0	8.8	9.5	27.7	23.1	-25.8	·	·	·	·	·
COc1ccc(NC(C)C(=O)N/N=C/c2ccccc2OCc2cccc(Br)c2)cc1 (centres undefined)	16.3	7.8	1.9	5.0	92.6*	20.4	-12.8	-6.3	-8.6	7.2	-2.5
CC(=O)N(c1ccccc1C)c1ccccc1C	·	-4.2	·	·	·	8.1	·	·	·	·	·
Cc1ccc2nc(-c3ccc(O)c(O)c3)cn2c1	·	75.8*	42.0	71.5*	56.7*	-443.7	68.6*	67.4*	90.3*	84.3*	72.2*
O=[N+]([O-])c1ccc(O)c(C2=NNC(c3ccccc3F)C2)c1 (centres undefined)	0.5	21.2	85.0*	-15.8	39.0	22.1	-3.9	85.8*	96.8*	37.7	50.0*
O=C(NC(=Nc1nc2ccccc2o1)NC(=O)c1ccccc1)c1ccccc1	8.8	-15.7	-1.6	-1.6	-1.8	-351.4	·	·	·	·	·
O=C(OCC(=O)N1CCc2ccccc21)c1ccccc1[N+](=O)[O-]	·	29.9	85.8*	86.6*	91.3*	4.4	93.8*	94.3*	101.7*	94.9*	74.5*
Cc1cccc(C)c1NC(=O)C1c2ccccc2OCC(=O)N1Cc1cccnc1 (centres undefined)	·	10.1	·	·	·	2.2	·	·	·	·	·
O=C(c1cc2cc(F)ccc2[nH]1)N1CCC(Cc2ccccc2)CC1	·	11.0	1.0	13.2	5.2	2.9	·	·	·	·	·
